This note sets out measurements from paper PMC10726135, “HNF4α isoforms regulate the circadian balance between carbohydrate and lipid metabolism in the liver”.

The full ranking holds about 18,000 sequences; the median of “log2 normalized intensity” is about 0.36, and the highest 2% start at about 7.3. The list comes from a sample in which the highest values are over-represented; it also holds similar and randomly drawn sequences.

This assay concerns the target T1, HNF4alpha8 (COS-7 nuclear extract) (Homo sapiens, UniProt P41235-5 1-452).
T1 sequence: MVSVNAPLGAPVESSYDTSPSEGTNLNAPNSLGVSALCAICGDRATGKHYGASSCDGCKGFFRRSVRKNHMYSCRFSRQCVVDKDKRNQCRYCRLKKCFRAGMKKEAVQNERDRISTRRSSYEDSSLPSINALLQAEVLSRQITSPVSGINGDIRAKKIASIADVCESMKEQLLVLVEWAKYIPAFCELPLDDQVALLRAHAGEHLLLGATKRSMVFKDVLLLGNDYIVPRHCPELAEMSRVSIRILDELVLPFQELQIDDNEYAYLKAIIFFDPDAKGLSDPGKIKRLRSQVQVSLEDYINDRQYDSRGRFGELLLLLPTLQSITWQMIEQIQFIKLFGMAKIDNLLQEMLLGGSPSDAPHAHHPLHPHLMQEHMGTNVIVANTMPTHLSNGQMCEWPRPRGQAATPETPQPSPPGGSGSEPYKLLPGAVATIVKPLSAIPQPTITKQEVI
The experiment in a line: protein-binding microarray; COS-7 nuclear extract on double-stranded Agilent 4x180k PBM; binding buffer, salt, pH and temperature not given in the material; high values mean tight binding. To be noted: chain copies: 2; label: 3' end of strand 1 on the slide; dsDNA, one strand shown. An outline of the steps: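 Using CaPO4, COS-7 cells were transiently transfected with a human HNF4α isoform expression vector, and their nuclear extracts were applied to a custom Agilent SurePrint G3 4x180k double-stranded oligonucleotide array (~60 nt; ~44,000 test sequences in quadruplicate). Bound HNF4α was imaged at 2-µm resolution with an Agilent G2565CA scanner. Agilent software supplied the background-corrected, normalized gProcessedSignal that serves as the binding signal.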
On to “AGATCATCCTGCAGTTCCTGATCTTTGACCGCCTAGGGAGATTAGAGTATCGGTCGA”, for which the binding signal was 7.84 log2 normalized intensity. The result for “ACTTTAACCTTTAGATTACTAGGAATTGATGCCTAGGGAGATTAGAGTATCGGTCGA” reads 1.53 log2 normalized intensity. Next, “TCCTTTTGACCACAGTTATCTCCCCAGCTTGCCTAGGGAGATTAGAGTATCGGTCGA”: 2.38 log2 normalized intensity; “CACTTGTAGGCCTGTGTGCATGGAGTGCACGCCTAGGGAGATTAGAGTATCGGTCGA”: 0.798 log2 normalized intensity; “TAAACCTGTTTGGTATCTACTCGGCAAAACGCCTAGGGAGATTAGAGTATCGGTCGA”: 1.28 log2 normalized intensity. Regarding “TCTTTCAGTGTTGACCTTTGAACATTTCTTGCCTAGGGAGATTAGAGTATCGGTCGA”, the binding signal was 8.97 log2 normalized intensity. On to “GCAGTTTAGAGAAAGGGTCAAAGGTTAAGCGCCTAGGGAGATTAGAGTATCGGTCGA”, for which the binding signal is 9.04 log2 normalized intensity. In the case of “AATGTGTGTTCTGCTGCCATTGGATGGAATGCCTAGGGAGATTAGAGTATCGGTCGA”, the binding signal stood at 1.51 log2 normalized intensity.

Regarding “GGGACTAGCCTTATCTCAGATGAGACTTTGGCCTAGGGAGATTAGAGTATCGGTCGA”, the binding signal worked out at 2.03 log2 normalized intensity. With “CACCTGTGTCAACATGGACTTTGTTGTTTGGCCTAGGGAGATTAGAGTATCGGTCGA”, the binding signal was 4.99 log2 normalized intensity. Next, “CTTTGGACTTTCAAAAGTTAAGGTCAAGACGCCTAGGGAGATTAGAGTATCGGTCGA”: 2.78 log2 normalized intensity; “GAGGAGTGAGAACAGACAAAATTAAGTGATGCCTAGGGAGATTAGAGTATCGGTCGA”: -0.842 log2 normalized intensity. The result for “GGATAATGATAAAGAGATTGGACTTTGGCCGCCTAGGGAGATTAGAGTATCGGTCGA” reads 9.44 log2 normalized intensity. Regarding “CACATGCTATTATTTTCCATCAGTGGACTTGCCTAGGGAGATTAGAGTATCGGTCGA”, the binding signal was 3.95 log2 normalized intensity.

For the sequence “TGCCTTATCTGGTTCAAAGGTCATTTCTGCGCCTAGGGAGATTAGAGTATCGGTCGA”, the binding signal came out at 7.61 log2 normalized intensity. Take “CTGACATTCTCCACTTGGTGACTGTCATTTGCCTAGGGAGATTAGAGTATCGGTCGA”: the binding signal is 0.274 log2 normalized intensity.

“ATCCCCTCCTGGACTTTGGTCTCATGGGCCGCCTAGGGAGATTAGAGTATCGGTCGA”: the binding signal came to 7.4 log2 normalized intensity.

On to “TCACAGTGCCTCTGCAAGTTGGCCTTACTAGCCTAGGGAGATTAGAGTATCGGTCGA”, for which the binding signal is -0.0691 log2 normalized intensity.

For the sequence “GCCACCCTCCTCTCTGGGTCAAAGGTCATCGCCTAGGGAGATTAGAGTATCGGTCGA”, the binding signal was 10.2 log2 normalized intensity.

On to “GTTCAATGCTTCAGTGAGCCTTGACCTTCAGCCTAGGGAGATTAGAGTATCGGTCGA”, for which the binding signal is 4.83 log2 normalized intensity. The result for “AAAAGGATGCTAGGTTTGTGAGTCCAAAGGGCCTAGGGAGATTAGAGTATCGGTCGA” reads 5.08 log2 normalized intensity. In the case of “AAAGAGCCATGGACTGCTGACCTTTGAACCGCCTAGGGAGATTAGAGTATCGGTCGA”, the binding signal stood at 9.59 log2 normalized intensity. The result for “TAGACTTTGGACCTGGCCTGCGGGGTCAGGGCCTAGGGAGATTAGAGTATCGGTCGA” reads 6.35 log2 normalized intensity; that for “CCTGATGACAACTGAATGTGACCTTTTGGAGCCTAGGGAGATTAGAGTATCGGTCGA”, 6.26 log2 normalized intensity; that for “TGACTTTCTTCCTATGGGATCAAAGTGCGAGCCTAGGGAGATTAGAGTATCGGTCGA”, 5.69 log2 normalized intensity. Next, “CTGAGACAACACTCAGGATACCTAAGCCCCGCCTAGGGAGATTAGAGTATCGGTCGA”: 1.33 log2 normalized intensity; “AAAGATGTTTAAATAGTGATAATGGATGGCGCCTAGGGAGATTAGAGTATCGGTCGA”: 0.702 log2 normalized intensity; “CCTCTTTGAGTCTGGTGTTCTCTTGGCCAAGCCTAGGGAGATTAGAGTATCGGTCGA”: 1.63 log2 normalized intensity.

For “TACATTTTGCTCTGTTGTGTCAAAGGTCACGCCTAGGGAGATTAGAGTATCGGTCGA”, the binding signal is 7 log2 normalized intensity. The result for “TGCTAGAGTACTTGGACTTTAACCTTTAGAGCCTAGGGAGATTAGAGTATCGGTCGA” reads 9.71 log2 normalized intensity; that for “TTCCTCCAGCCTGTCGGAATTTGCCCTGTGGCCTAGGGAGATTAGAGTATCGGTCGA”, 5.15 log2 normalized intensity; that for “TGACCTTTGCATTCTTACCCAAGCCCCAAAGCCTAGGGAGATTAGAGTATCGGTCGA”, 4.12 log2 normalized intensity.

Take “GTGCACTTTGACCCTGCTGTAGTGTGTAAGGCCTAGGGAGATTAGAGTATCGGTCGA”: the binding signal is 5.69 log2 normalized intensity. Next, “CCGCCCACCCTTTTTTTTCTTTCTTTTCCCGCCTAGGGAGATTAGAGTATCGGTCGA”: 1.46 log2 normalized intensity; “GGACAAAGTTCGTGGAAAGTGGAAGAATGGGCCTAGGGAGATTAGAGTATCGGTCGA”: 0.952 log2 normalized intensity; “GACCTTTATATGTCCACCTTATCTAATGCCGCCTAGGGAGATTAGAGTATCGGTCGA”: 2.22 log2 normalized intensity.

Take “GGACTTTGGCCCTCAGCCCAATGTGGTAGGGCCTAGGGAGATTAGAGTATCGGTCGA”: the binding signal is 6.09 log2 normalized intensity. For “AGTAGGCACTATTATCCCCCTATCCCAAGAGCCTAGGGAGATTAGAGTATCGGTCGA”, the binding signal came out at 4.72 log2 normalized intensity.

For the sequence “GGGCTTTTGTCACATTCCAGACTTTGTACAGCCTAGGGAGATTAGAGTATCGGTCGA”, the binding signal is 5.85 log2 normalized intensity. Regarding “TTTGATGGACATTGCTGGTGGTGGTAGATCGCCTAGGGAGATTAGAGTATCGGTCGA”, the binding signal was 1.45 log2 normalized intensity. Turning to “GAACATGGACTTTGAACCTCTCTTCTTTTTGCCTAGGGAGATTAGAGTATCGGTCGA”, the binding signal was 7.93 log2 normalized intensity.

As to “GGGCAGCAAACCTACCTGAACTTTGCCCCAGCCTAGGGAGATTAGAGTATCGGTCGA”, the binding signal stood at 8.83 log2 normalized intensity. In the case of “AGAAGGAAAAGGCCTGACCTTTGCCCTCTGGCCTAGGGAGATTAGAGTATCGGTCGA”, the binding signal amounted to 10.4 log2 normalized intensity.
